Assay results taken from ChEMBL document CHEMBL3988442, “University of Dundee, Small-Polar-MMV Screening Library” (2021).
For some of these results: Entries with a potency or affinity are not part of this list.

Key:
Parameters in all cases: scale not given: direction of the effect not stated beside the values
[1] = biological target: Protein translocase subunit SecA (Escherichia coli (strain K12)) (UniProt P10408); experiment: Assay to Identify E. coli SecA ATPase Inhibitors; type: functional; settings: 30 µM
[2] = biological target: T1, Ubiquitin-activating enzyme e1, putative (Leishmania donovani (strain BPK282A1)) (UniProt E9BSI1); experiment: Leishmania donovani Ubiquitin Activating Enzyme (LdE1); type: functional; settings: 30 µM
T1 sequence (whole entry): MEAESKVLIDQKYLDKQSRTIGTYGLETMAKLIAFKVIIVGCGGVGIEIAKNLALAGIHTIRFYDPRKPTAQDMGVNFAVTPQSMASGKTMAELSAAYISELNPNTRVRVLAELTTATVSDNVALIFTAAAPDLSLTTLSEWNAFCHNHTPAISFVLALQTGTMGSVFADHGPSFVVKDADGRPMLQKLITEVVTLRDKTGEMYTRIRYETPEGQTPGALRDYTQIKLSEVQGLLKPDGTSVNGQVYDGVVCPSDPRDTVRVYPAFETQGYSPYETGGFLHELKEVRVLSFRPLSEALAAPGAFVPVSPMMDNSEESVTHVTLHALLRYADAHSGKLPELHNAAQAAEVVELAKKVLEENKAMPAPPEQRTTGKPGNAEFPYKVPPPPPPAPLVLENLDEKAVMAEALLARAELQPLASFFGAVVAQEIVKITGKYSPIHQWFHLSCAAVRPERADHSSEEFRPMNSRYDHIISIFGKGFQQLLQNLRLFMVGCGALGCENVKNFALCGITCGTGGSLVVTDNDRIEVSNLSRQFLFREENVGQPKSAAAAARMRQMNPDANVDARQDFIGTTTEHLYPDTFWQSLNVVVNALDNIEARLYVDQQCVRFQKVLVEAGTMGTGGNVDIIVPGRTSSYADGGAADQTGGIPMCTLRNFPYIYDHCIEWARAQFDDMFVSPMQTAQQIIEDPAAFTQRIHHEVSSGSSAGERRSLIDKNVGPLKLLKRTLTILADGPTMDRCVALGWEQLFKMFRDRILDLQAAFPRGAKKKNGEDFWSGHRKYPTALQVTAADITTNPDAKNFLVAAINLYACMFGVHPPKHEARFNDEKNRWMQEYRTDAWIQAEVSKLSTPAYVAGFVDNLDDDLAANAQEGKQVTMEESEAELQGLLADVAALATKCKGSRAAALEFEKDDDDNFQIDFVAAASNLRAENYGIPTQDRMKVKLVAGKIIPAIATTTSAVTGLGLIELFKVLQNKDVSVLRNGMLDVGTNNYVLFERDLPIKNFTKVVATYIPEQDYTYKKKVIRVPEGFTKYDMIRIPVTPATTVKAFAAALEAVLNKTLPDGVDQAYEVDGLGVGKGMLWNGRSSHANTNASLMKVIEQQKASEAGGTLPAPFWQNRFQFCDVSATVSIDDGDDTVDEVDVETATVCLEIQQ

[3] = biological target: AMP-activated protein kinase, AMPK (Homo sapiens) (UniProt P54646+O43741+P54619+Q9UGJ0+Q9Y478+Q13131+Q9UGI9); experiment: AMP-dependent Kinase enzyme assay. An in vitro enzyme assay that detects ADP turnover that is directly proportional to AMPK activity. This uses naive AMPK that is activated during the assay with MK-8722; type: functional; settings: 30 µM
[4] = biological target: Sialic acid-binding Ig-like lectin 9 (Homo sapiens) (UniProt Q9Y336); experiment: Hs-Siglec9 ALPHAscreen SOP 20170721; settings: 10 µM
Trypanosoma cruzi = experiment: Trypanosoma cruzi phosphomannomutase and mannose-1-phosphate guanylyltransferase assay; type: functional; settings: 10 µM
[5] = biological target: T2, Arginase-2, mitochondrial (Homo sapiens) (UniProt P78540); experiment: in vitro enzyme assay to detect the production of urea directly proportional to the activity of Arginase II; type: functional; settings: 33.3 µM; note: in the data most compounds retested in dose-response had high values
T2 sequence (whole entry): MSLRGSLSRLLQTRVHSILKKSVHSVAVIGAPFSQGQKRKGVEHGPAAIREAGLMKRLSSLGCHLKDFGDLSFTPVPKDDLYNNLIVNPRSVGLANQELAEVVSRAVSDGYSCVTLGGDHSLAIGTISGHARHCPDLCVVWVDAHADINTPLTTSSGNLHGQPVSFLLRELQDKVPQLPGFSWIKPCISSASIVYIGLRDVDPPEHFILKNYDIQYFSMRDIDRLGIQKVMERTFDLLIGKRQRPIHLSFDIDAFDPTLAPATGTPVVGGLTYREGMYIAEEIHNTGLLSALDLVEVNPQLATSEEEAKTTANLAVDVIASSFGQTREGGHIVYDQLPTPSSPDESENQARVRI

[6] = biological target: T3, Proteasome subunit beta (Trypanosoma cruzi) (UniProt O96673); experiment: Trypanosoma cruzi proteasome chymotrypsin-like activity (TcProtChymo) assay.; note: in the data most compounds retested in dose-response had high values; type: functional; settings: 9.37 µM
T3 sequence (whole entry): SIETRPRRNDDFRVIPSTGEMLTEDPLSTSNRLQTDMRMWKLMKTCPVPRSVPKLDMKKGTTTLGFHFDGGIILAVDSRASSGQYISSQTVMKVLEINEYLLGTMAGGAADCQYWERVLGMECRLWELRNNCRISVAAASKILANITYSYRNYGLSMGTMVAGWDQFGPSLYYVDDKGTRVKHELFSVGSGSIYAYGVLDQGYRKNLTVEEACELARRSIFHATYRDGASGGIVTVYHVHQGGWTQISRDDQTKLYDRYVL

Homo sapiens = species on record: Homo sapiens; experiment: To identify inhibition of the IFN signalling (Jak-Stat) pathway via expression of an eGFP reporter gene under the control of an IFN-stimulated response element (ISRE) containing MxA promoter.; type: functional; settings: 30 µM
[7] = biological target: T4, Tyrosyl-tRNA synthetase, putative (Trypanosoma cruzi (strain CL Brener)) (UniProt Q4DSP6); experiment: Trypanosoma cruzi tyrosyl tRNA synthetase (TcYRS) _High Tyrosine SOP; type: functional; settings: 30 µM; note: in the data most compounds retested in dose-response had high values
T4 sequence (whole entry): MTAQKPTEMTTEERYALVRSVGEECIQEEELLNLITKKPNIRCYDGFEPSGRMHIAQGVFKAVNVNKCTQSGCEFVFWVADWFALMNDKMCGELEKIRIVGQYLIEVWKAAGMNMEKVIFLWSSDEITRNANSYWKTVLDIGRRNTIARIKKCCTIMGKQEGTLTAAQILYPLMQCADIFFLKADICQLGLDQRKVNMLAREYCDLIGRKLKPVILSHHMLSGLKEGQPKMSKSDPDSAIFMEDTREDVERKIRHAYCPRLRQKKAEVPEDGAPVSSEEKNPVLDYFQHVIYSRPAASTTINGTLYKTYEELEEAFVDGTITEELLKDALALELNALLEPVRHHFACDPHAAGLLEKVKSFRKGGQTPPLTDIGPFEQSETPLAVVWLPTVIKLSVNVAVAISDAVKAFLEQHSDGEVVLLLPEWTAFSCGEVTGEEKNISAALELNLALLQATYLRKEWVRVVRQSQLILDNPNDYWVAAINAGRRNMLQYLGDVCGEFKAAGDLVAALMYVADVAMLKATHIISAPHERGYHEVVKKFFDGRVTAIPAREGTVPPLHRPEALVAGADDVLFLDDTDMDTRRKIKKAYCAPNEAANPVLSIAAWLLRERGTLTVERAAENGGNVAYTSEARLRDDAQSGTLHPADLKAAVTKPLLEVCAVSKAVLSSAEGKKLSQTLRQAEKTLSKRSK

[8] = biological target: T4, Tyrosyl-tRNA synthetase, putative (Trypanosoma cruzi (strain CL Brener)); experiment: Trypanosoma cruzi tyrosyl tRNA synthetase (TcYRS) SOP; type: functional; settings: 30 µM
[9] = biological target: Chromo domain-containing protein 1 (Saccharomyces cerevisiae (strain ATCC 204508 / S288c) (Baker's yeast)) (UniProt P32657); experiment: ScCHD-1 Enzyme Inhibition Assay; type: functional; settings: 30 µM; note: in the data most compounds retested in dose-response had high values
Chain of Chromo domain-containing protein 1 (Saccharomyces cerevisiae (strain ATCC 204508 / S288c) (Baker's yeast)) (P32657 whole entry, the tested form may be a part): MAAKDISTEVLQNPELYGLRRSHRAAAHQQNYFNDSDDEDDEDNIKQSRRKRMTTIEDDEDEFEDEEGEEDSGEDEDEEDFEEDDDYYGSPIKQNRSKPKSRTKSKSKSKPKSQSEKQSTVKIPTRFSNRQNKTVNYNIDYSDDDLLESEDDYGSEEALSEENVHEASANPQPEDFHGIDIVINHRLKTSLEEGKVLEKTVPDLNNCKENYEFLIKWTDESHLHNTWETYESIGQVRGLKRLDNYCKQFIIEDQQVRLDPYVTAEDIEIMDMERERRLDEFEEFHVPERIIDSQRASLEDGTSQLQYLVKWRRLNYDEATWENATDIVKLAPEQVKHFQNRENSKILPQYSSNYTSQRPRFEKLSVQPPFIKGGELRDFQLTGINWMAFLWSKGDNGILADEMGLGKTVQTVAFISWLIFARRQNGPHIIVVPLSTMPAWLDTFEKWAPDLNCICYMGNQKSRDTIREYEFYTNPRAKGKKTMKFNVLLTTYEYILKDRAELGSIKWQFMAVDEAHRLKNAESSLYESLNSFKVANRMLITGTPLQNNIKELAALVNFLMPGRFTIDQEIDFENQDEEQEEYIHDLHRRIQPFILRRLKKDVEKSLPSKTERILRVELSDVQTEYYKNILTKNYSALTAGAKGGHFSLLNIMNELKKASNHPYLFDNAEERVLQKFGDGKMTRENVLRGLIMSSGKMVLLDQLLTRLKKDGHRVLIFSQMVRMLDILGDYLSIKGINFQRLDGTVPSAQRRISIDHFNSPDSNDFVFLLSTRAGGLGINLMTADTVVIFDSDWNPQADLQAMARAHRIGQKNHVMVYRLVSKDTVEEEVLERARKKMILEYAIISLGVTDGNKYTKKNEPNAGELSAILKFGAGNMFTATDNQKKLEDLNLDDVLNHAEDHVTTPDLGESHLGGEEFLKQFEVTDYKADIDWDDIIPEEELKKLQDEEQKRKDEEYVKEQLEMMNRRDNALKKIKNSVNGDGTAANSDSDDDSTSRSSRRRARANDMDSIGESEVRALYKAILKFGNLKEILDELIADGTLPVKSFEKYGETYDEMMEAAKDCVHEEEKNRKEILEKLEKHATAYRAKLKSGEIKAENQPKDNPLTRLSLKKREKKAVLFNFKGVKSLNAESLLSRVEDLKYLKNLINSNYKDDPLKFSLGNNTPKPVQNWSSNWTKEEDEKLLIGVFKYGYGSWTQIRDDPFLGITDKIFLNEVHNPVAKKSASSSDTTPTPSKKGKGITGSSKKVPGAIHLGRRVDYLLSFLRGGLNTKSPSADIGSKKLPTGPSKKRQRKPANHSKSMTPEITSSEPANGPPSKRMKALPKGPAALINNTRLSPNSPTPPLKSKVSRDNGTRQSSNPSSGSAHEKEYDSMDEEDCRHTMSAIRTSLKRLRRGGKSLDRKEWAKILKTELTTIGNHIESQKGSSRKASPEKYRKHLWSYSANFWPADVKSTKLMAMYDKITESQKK

Chain of Protein translocase subunit SecA (Escherichia coli (strain K12)) (P10408 whole entry): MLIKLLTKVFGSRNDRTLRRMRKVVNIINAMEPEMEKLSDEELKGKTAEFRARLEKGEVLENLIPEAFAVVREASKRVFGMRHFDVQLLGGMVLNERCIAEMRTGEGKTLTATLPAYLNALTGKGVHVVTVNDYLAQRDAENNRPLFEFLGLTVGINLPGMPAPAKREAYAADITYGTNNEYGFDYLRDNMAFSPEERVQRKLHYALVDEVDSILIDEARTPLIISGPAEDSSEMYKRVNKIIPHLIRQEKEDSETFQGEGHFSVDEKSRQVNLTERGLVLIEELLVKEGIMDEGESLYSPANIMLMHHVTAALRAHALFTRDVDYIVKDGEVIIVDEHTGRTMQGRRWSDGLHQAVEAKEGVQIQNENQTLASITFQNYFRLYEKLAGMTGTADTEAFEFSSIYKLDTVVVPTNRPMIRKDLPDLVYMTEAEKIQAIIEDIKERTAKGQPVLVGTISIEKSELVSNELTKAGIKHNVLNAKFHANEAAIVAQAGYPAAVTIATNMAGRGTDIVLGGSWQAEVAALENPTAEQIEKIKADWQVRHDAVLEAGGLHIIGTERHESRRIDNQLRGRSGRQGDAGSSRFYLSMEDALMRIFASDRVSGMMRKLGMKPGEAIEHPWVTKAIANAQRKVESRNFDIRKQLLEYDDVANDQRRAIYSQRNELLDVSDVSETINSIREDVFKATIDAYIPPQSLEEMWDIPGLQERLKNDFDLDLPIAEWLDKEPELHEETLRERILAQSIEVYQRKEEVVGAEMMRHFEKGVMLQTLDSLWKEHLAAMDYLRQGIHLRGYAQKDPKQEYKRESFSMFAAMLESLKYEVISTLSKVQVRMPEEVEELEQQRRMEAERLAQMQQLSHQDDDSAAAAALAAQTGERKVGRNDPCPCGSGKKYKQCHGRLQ
Chain of Sialic acid-binding Ig-like lectin 9 (Homo sapiens) (Q9Y336 whole entry): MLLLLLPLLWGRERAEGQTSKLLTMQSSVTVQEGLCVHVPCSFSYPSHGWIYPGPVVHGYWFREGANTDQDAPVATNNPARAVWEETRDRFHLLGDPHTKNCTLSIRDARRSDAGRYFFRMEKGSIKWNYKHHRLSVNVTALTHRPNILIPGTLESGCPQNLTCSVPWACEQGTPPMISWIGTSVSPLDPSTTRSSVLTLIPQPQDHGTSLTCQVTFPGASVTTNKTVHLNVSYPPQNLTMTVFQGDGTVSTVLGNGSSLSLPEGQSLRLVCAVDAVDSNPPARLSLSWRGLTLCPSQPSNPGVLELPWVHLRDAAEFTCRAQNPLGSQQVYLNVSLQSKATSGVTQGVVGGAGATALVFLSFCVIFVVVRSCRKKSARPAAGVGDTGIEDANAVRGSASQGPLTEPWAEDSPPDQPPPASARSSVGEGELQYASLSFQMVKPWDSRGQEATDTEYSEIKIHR

Compound	Percent Effect [1]	Percent Effect [2]	Percent Effect [3]	Percent Effect [4]	Percent Effect (Trypanosoma cruzi)	Percent Effect [5]	Percent Effect [6]	Percent Effect (Homo sapiens)	Percent Effect [7]	Percent Effect [8]	Percent Effect [9]
O=C(COc1ccc2c(c1)CCC2)N1CCOCC1c1ncon1 (stereo unspecified)	-2.91%	2.7%	-3.96%	-4.39%	-4.62%	1.2%	-1.62%	13.6%	4.43%	6.17%	-2.72%
CCCn1nc2c(cc1=O)CN(Cc1nc(CCOC)no1)CC2	-1.92%	0%	-119%	-3.46%	-0.781%	0.417%	10.6%	-1.9%	-7.92%	-6.1%	-7.2%
CC(CNC(=O)Nc1cn[nH]c1)N1CCOCC1 (stereo unspecified)	-0.592%	13%	1.69%	-6.2%	-3.04%	6.53%	15.9%	25%	7.62%	18.8%	-18.5%
CSCCNC(=O)c1ccc(OC2CCN(CC(C)(C)C)CC2)c(Cl)c1	-3.94%	8.11%	-0.678%	31.3%	7.53%	0.248%	7.47%	-3.54%	2.15%	8.64%	-9.27%
Cc1cc(C)c(CNC(=O)N2CCCC2C(N)=O)c(=O)[nH]1 (stereo unspecified)	-3.77%	6.33%	7.27%	3.83%	-1.95%	1.5%	23.5%	11.6%	5.21%	12.7%	-14.7%
CN1CCOC(CNCc2cccc(OCC(F)(F)F)c2)C1 (stereo unspecified)	-3.56%	5.06%	-19.3%	12.1%	-1.79%	0.38%	-6.31%	0.0497%	4.43%	1.27%	-2.57%
c1ccc(Oc2cc(CNCC3CNc4ccnn4C3)ccn2)cc1 (stereo unspecified)	-2.02%	11.4%	-0.557%	-0.022%	5.85%	2.37%	11.7%	11.8%	19.8%	20.2%	-13.3%
Cn1cc(CN2CCN(Cc3nccn3C)CC2)cn1	1.49%	10.8%	7.76%	-5.51%	-8.31%	-1.24%	7.12%	43.3%	0%	1.24%	-4.77%
O=S(=O)(c1ccccc1)N1CCCN(CCCn2ccnc2)CC1	-1.12%	0%	-5.54%	24.8%	5.38%	-0.248%	3.35%	-7.92%	2.15%	3.7%	-12.2%
CC(=O)Nc1nc(C2CCN(C(=O)c3cccnc3)CC2)cs1	-6.73%	21.3%	0.538%	3.28%	2.36%	-2.56%	12.1%	5.76%	5.32%	19.2%	-2.51%
Cc1cc(NC(=O)CN2CCc3cnc(C)nc3C2)on1	-3.81%	5.26%	-27.9%	2.68%	7.75%	1.8%	9.39%	-5.85%	8.37%	16.1%	-7.97%
